Activity calls are given as the source filed them.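 The calls were made as follows, unless noted: active = inhibition at or above 50% at 10 µM; inactive = inhibition below 50%.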
Tests used:
[1] = inhibitors of TNFa-induced NFkB p65 translocation, primary screen, imaging, HUVEC, MLSMR starter and 10KST1 sets (AID 438;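 active = inhibition above 20% together with a positive visual image hit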;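 also: compound added about 3h40 before a 20 min TNFalpha stimulation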;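 as to inhibition: signal is the nuclear over cytoplasmic p65 intensity ratio per well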); conditions: HUVEC TNFa-induced p65 nuclear translocation; cell count: measured here: nuclei count (cytotoxicity indicator), at 2.08 µM; inhibition: at 2 µM, stronger effect = higher value, 0% TNFa-plus-vehicle, 100% no-TNFa wells
[2] = reduction of polyQ htt aggregates in cells – imaging, exon1htt(103Q)mCFP cells, high-content imaging, primary screen (AID 483;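 active = visual image review flags a hit and inhibition of aggregation exceeds 20%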;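 also: compound exposure lasted 3 days before fixation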;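 as to nuclei count: percent of the per-plate median nuclei count of sample wells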); conditions: exon1htt(103Q)mCFP cell line, aggregate imaging, at 2 µM; inhibition of aggregation: stronger effect = higher value; nuclei count: measured here: cell count, toxicity
[3] = endothelial E-selectin expression blockers – imaging, HUVEC, immunofluorescence, MLSMR starter and 10KST1 sets, primary screen (AID 487;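 active = visually confirmed hit in the image check and inhibition above 20%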;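 as to inhibition: signal is fraction of cell area covered by stained E-selectin grains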;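 as to nuclei count: 100% = median nuclei count of all wells on the same plate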); conditions: HUVEC TNFalpha-induced E-selectin immunofluorescence imaging, at 2 µM; inhibition: stronger effect = higher value; nuclei count: measured here: cell number, toxicity
[4] = target: Voltage-gated potassium channel subunit beta-2 (Rattus norvegicus) (UniProt P62483); assay: inhibitors of rat Kvbeta2 reductase activity – biochemical, NADPH fluorescence, primary screen (AID 622;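 active = fluorescence slope higher than the sample average by over 3 SD, cut at about -0.22 in these data, passing the limit was not always enough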;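 also: slope of raw intensity against log time taken from 70 to 1610 s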); conditions: recombinant KvBeta, 4-cyanobenzaldehyde reduction, at 10 µM, stronger effect = higher value
Sequence of Voltage-gated potassium channel subunit beta-2 (Rattus norvegicus) (P62483 whole entry, looked up): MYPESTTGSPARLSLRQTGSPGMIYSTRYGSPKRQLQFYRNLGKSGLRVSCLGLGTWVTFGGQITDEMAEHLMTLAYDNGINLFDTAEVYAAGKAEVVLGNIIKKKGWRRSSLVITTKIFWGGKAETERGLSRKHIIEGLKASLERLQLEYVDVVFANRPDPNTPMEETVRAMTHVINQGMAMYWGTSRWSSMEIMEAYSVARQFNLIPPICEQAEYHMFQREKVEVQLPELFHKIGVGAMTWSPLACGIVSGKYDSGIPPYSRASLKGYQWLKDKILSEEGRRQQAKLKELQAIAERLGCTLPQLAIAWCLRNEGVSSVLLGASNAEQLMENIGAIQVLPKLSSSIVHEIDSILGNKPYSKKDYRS

[5] = target: Voltage-gated potassium channel subunit beta-2 (Rattus norvegicus) (UniProt P62483); assay: enhancers of rat Kvbeta2 NADPH turnover – biochemical, NADPH fluorescence, primary screen (AID 623;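 active = NADPH fluorescence slope more negative than the mean of all samples by about 3 SD, 99.7% confidence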;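 also: fluorescence intensity change per second fitted from 20 to 320 s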); conditions: Recombinant KvBeta, NADPH fluorescence decrease slope, 10 min; at 10 µM; stronger effect = lower value
[6] = target: Alpha-2C adrenergic receptor (Homo sapiens) (UniProt P18825); assay: compounds altering alpha2C-coupled GIRK flux – cell-based, HEK293 alpha2C/GIRK1/2, thallium flux, primary screen (AID 624;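 active = fluorescence slope after compound addition differing from the mean of all screened samples at 99.7% confidence, in either direction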;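 also: slope of fluorescence ratio to pre-addition baseline per second over 15 to 24 s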); conditions: thallium flux BTC fluorescence, at 10 µM, actives lie on both sides
Sequence of Alpha-2C adrenergic receptor (Homo sapiens) (P18825 whole entry, looked up): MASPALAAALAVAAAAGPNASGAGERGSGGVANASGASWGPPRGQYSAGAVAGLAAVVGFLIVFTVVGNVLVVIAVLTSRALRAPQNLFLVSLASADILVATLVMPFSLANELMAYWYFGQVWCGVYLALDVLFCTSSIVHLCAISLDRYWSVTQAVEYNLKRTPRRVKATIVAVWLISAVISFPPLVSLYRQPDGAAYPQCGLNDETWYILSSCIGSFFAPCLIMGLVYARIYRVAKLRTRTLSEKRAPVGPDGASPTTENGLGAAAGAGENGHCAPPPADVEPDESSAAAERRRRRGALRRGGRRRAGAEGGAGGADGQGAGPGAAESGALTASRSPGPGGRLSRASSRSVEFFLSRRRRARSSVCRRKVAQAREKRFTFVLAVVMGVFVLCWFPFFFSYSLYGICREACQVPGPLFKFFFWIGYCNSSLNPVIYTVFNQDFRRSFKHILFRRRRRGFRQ

[7] = blockers of RIG-like receptor reporter activation – cell-based, Sendai virus stimulus, luciferase, 10K MLSCN set, TLR/RLR signaling modifier project, primary screen (AID 602276); conditions: HEK293 RL24 IRF3 luciferase reporter, at 10 µM, stronger effect = higher value;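 also: firefly luciferase from ISG56 promoter only with Renilla not read in this screen; 0% = Sendai virus plus DMSO and 100% = medium plus DMSO without virus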
[8] = TLR3 IRF3 reporter activation blockers – cell-based, poly I:C stimulus, luciferase, 10K MLSCN set, primary screen (AID 602277;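 active = inhibition of the reporter signal at or above 50%; inactive = inhibition below 50%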); conditions: HEK293-TLR3 RL24 IRF3 luciferase reporter, at 10 µM, stronger effect = higher value

| Structure (SMILES) | cell count [1] | inhibition [1] | inhibition of aggregation [2] | nuclei count [2] | inhibition [3] | nuclei count [3] | fluorescence slope [4] | NADPH fluorescence slope [5] | slope [6] | inhibition [7] | inhibition [8] |
| --- | --- | --- | --- | --- | --- | --- | --- | --- | --- | --- | --- |
| CCn1cc(SCC(=O)Nc2cc(C)on2)c2ccccc21 | 760 | -15.1% (inactive) | -0.1% (inactive) | 60.4% | 29.9% (inactive) | 86.4% | -0.494 (inactive) | -2.7e-05 (inactive) | 0.00702 (inactive) | 26.7% (inactive) | 25.1% (inactive) |
| CC1CCCC(C)N1C(=O)CSc1nnc(-c2cccs2)o1 (configuration not stated) | 400 | -14% (inactive) | -29.6% (inactive) | 114% | -9.9% (inactive) | 101% | -0.382 (inactive) | -5.4e-05 (inactive) | 0.0042 (inactive) | -27.4% (inactive) | -68% (inactive) |
| CC(C)OCCCNC(=O)c1cc2c(s1)CS(=O)(=O)C2 | 215 | 1.9% (inactive) | 7.5% (inactive) | 80.8% | 25.9% (inactive) | 103% | -0.352 (inactive) | -5.6e-05 (inactive) | 0.0057 (inactive) | 5.68% (inactive) | 5.21% (inactive) |
| c1ccc(CN2CCN(CCCNc3ccc4nnc(-c5ccccc5)n4n3)CC2)cc1 | 485 | -5.5% (inactive) | 13.8% (inactive) | 10.8% | -67.5% (inactive) | 102% | -0.63 (inactive) | -1.7e-05 (inactive) | 0.00645 (inactive) | -3.46% (inactive) | -17.8% (inactive) |
| O=S(=O)(c1ccc(F)c(Cl)c1)N1CCCC1 | 331 | 2.2% (inactive) | 8.7% (inactive) | 98.5% | 31.8% (inactive) | 99.6% | -0.486 (inactive) | -1e-05 (inactive) | 0.00653 (inactive) | 2.45% (inactive) | 30.3% (inactive) |
| O=C(CSc1nc2ccccc2s1)N1CCOCC1 | 330 | 0.5% (inactive) | -12.6% (inactive) | 105% | -38.9% (inactive) | 118% | -0.525 (inactive) | -1.9e-05 (inactive) | 0.00424 (inactive) | -27.4% (inactive) | -58.1% (inactive) |
| NC(=O)CSc1nnc(-c2cc3ccccc3o2)n1Cc1ccccc1 | 426 | 6.3% (inactive) | -2.8% (inactive) | 101% | -33% (inactive) | 129% | -0.272 (inactive) | 1.6e-05 (inactive) | 0.003 (inactive) | 19.8% (inactive) | 18.4% (inactive) |
| COc1ccc(-n2c(Cc3cccn3C)nnc2SCC(N)=O)cc1 | 531 | -4.4% (inactive) | 6.6% (inactive) | 63.8% | 1.4% (inactive) | 99.3% | -0.59 (inactive) | -3.3e-05 (inactive) | 0.00644 (inactive) | 17.9% (inactive) | 27.2% (inactive) |
| CCOCCCNC(=O)C1CCN(S(=O)(=O)N(CC(C)C)CC(C)C)CC1 | 689 | -5.1% (inactive) | 17.3% (inactive) | 79.1% | -91.6% (inactive) | 100% | -0.503 (inactive) | -5.5e-05 (inactive) | 0.00467 (inactive) | 16.6% (inactive) | 19.9% (inactive) |
| Cc1cccc(-n2ncc3c(N(CCO)CCO)ncnc32)c1 | 635 | 1.4% (inactive) | -5% (inactive) | 53.9% | -35.6% (inactive) | 125% | -0.513 (inactive) | -1.8e-05 (inactive) | 0.00728 (inactive) | -28.4% (inactive) | -84.3% (inactive) |
| Cn1c(-c2cc(Br)ccc2O)n[nH]c1=S | 440 | 5.5% (inactive) | -2.6% (inactive) | 109% | -76.5% (inactive) | 118% | -0.51 (inactive) | 4.9e-05 (inactive) | 0.00989 (inactive) | -4.65% (inactive) | -14.4% (inactive) |
| Cc1cc(C)c(C#N)c(SCc2ccc(C#N)cc2)n1 | 609 | -7.7% (inactive) | -4.1% (inactive) | 52% | 40.3% (inactive) | 104% | -0.435 (inactive) | -5.8e-05 (inactive) | 0.00656 (inactive) | 5.07% (inactive) | -3.75% (inactive) |
